From PubChem BioAssay (NCATS) come the findings set out here.

Experiment [1] addresses Rap guanine nucleotide exchange factor 3 (Homo sapiens) (UniProt O95398). In words: Confirmatory qHTS for antagonist of cAMP-regulated guanine nucleotide exchange factor 3 (EPAC1) (AID 1645880).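 Also: plate controls were DMSO only for no effect and full effect of the ATA control for full effect; nearly all actives have a fitted effect of over 55% in size.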 An outline of the steps: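 Nucleotide exchange uses 100 nM EPAC1, 250 nM RAP1B-BODIPY-GDP and 50 uM GDP, with compounds in a concentration-titration series. After 5 min at room temperature, fluorescence (480 nm ex/540 nm em) is read every 5 min for 30 min. Data are normalized to control ATA and DMSO.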

Experiment [2] in a line: Confirmation and Secondary Assay for Modulators of Hemoglobin Beta Chain Splicing at IVS2 654 locus (AID 910).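 Also: HeLa cells stably carrying EGFP split by mutant beta-globin IVS2-654 intron; % of control where 0% means no effect.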 An outline of the steps: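 HeLa cells stably expressing EGFP interrupted by β-globin IVS2-654 intron, seeded overnight in Opti-MEM/2% FCS, then treated 2 days at 37 °C. Restored splicing read as total peak GFP intensity per well by laser scanning cytometry (488 nm excitation, 500–520 nm emission); 500 nM antisense PNA as control.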

Experiment [3] is described as follows: Confirmation and Secondary Assay for Modulators of Hemoglobin Beta Chain Splicing at IVS2 705 locus (AID 930).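 Also: HeLa cells stably expressing the EGFP-705 splicing reporter; % of control where 0% means no effect.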 An outline of the steps:
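Restored EGFP fluorescence after 2-day compound exposure reports splicing correction in IVS2-705 EGFP reporter HeLa cells; positive control was 500 nM splice-blocking PNA oligo. Signal measured as well total peak GFP intensity (488 nm excitation).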

In experiment [4] the target is Cytochrome P450 2C9 (Homo sapiens) (UniProt P11712). In words: qHTS Assay for Inhibitors and Substrates of Cytochrome P450 2C9 (AID 883). Also: nearly all actives have a fitted effect of over 60% in size. Also: potency is read from the fitted curve at half-maximal effect. An outline of the steps: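 Human CYP2C9 (10nM) with Luciferin-H at 100uM (its KM) in 25mM KPO4; compound preincubated 10 min at 37C, then NADPH regeneration for 60 min at 37C. Luciferin read by luminescence after detection reagent; normalized to 57uM sulphaphenazole as full inhibition.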
Background: Quantitative high-throughput screening tests each substance at several concentrations.

Experiment [5] is described as follows: qHTS Assay for Identification of Small Molecule Agonists for Hypoxia Response Element Signaling Pathway (AID 914; active = well fitted activation curve with a large enough effect in the signal ratio, with a control signal flat, not every such curve was filed as active; the % refers to the signal ratio; also: % of control where 0% means no effect). As to conditions: ME-180 (cervical carcinoma) HRE-bla reporter, beta-lactamase ratio, CoCl2, 17 h; activation: active compounds read high. The gist of the method: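 AC50 values come from titration-series %Activity, taken as the 460/530nm ratio of CCF4 fluorescence (excitation 405nm). CellSensor HRE-bla ME-180 cells were treated 17 hours at 37 C with compound plus an EC50 level of CoCl2.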

For experiment [6], the target named is Cytochrome P450 2D6 (Homo sapiens) (UniProt P10635). In words: qHTS Assay for Inhibitors and Substrates of Cytochrome P450 2D6 (AID 891). Also: potency is read from the fitted curve at half-maximal effect; nearly all actives have a fitted effect of over 60% in size. The gist of the method:
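Human CYP2D6 (5 nM) with 30 uM Luciferin-ME EGE (at Km) in 100 mM KPO4, compound preincubated 10 min, then NADPH regeneration system for 60 min at room temperature. Luciferin read by luminescence; normalized to 1.43 uM quinidine.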

Experiment [7] concerns the target Cytochrome P450 2C19 (Homo sapiens) (UniProt P33261). In words: qHTS Assay for Inhibitors and Substrates of Cytochrome P450 2C19 (AID 899). Also: nearly all actives have a fitted effect of over 60% in size. Also: potency is read from the fitted curve at half-maximal effect. As to activity, negative = inhibition: % is scaled to controls: 0 for no effect and ±100 for the full control effect. An outline of the steps:
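5 nM human CYP2C19 with 10uM Luciferin-H EGE (at KM) in 50mM KPO4, compound preincubated 10 min at 37C, then NADPH regeneration for 60 min at 37C. Luciferin read by luminescence after detection reagent; normalized to 57uM ketoconazole as full inhibition.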

The target of experiment [8] is ATP-dependent 6-phosphofructokinase (Trypanosoma brucei brucei) (UniProt O15648). Kind of experiment: qHTS Assay to Find Inhibitors of T. brucei phosphofructokinase: hit validation (AID 492961).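 Also: luminescence reports ADP formed as PFK phosphorylates fructose-6-phosphate with ATP; % is scaled to controls: 0 for no effect and ±100 for the full control effect.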 The gist of the method:
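Compounds titrated; %activity normalized to 0x and 1x enzyme controls, curve-fitted. Readout: ADP-Glo luminescence after 45 min room-temperature reaction of 1.25 nM PFK, 0.1 mM ATP, 0.5 mM F6P, pH 8.0.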

Experiment [9] can be described thus: qHTS profiling for inhibitors of Plasmodium falciparum proliferation (AID 504749).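 Also: 0% = DMSO vehicle and full inhibition = artemisinin control; nearly all actives have a fitted effect of over 60% in size.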 Conditions: P. falciparum in erythrocytes, SYBR Green DNA, 72 h, at 12.8 µM (top of the series). The gist of the method:
(§1)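 Readout was DNA-dye fluorescence from lysed cultures, ex 485/em 535 nm. Parasitized red cells had grown 72 h with compound; data scaled between 0.29 uM artemisinin and DMSO wells and corrected using vehicle-only plates.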

Another experiment deals with AS120. The description is as above. As to conditions: P. falciparum in erythrocytes, SYBR Green DNA, 72 h; series mostly up to 28.7 µM. An outline of the steps:
as §1

The test system of another experiment is ATS189. Described as above. Conditions: P. falciparum in erythrocytes, SYBR Green DNA, 72 h; series mostly up to 28.7 µM. The gist of the method:
as §1

A further experiment has as its system CP191. The description is as above. Conditions: P. falciparum in erythrocytes, SYBR Green DNA, 72 h; series mostly up to 28.7 µM. The gist of the method:
as §1

The subject of another experiment is CP192. The description is as above. As to conditions: P. falciparum in erythrocytes, SYBR Green DNA, 72 h; series mostly up to 28.7 µM. The gist of the method:
as §1

In a further experiment the test system is CP203. Described as above. Conditions: P. falciparum in erythrocytes, SYBR Green DNA, 72 h; series mostly up to 28.7 µM. The gist of the method:
as §1

In another experiment the test system is CP247. The experiment is described as above. As to conditions: P. falciparum in erythrocytes, SYBR Green DNA, 72 h; series mostly up to 28.7 µM. An outline of the steps: as §1
For the next experiment, the system named is CP291. The experiment is described as above. As to conditions: P. falciparum in erythrocytes, SYBR Green DNA, 72 h; series mostly up to 28.7 µM. An outline of the steps: as §1
Another experiment concerns DFO2036. The description is as above. Conditions: P. falciparum in erythrocytes, SYBR Green DNA, 72 h; series mostly up to 28.7 µM. An outline of the steps:
as §1

A further experiment relates to PC49. The description is as above. As to conditions: P. falciparum in erythrocytes, SYBR Green DNA, 72 h; series mostly up to 28.7 µM. The gist of the method: as §1
Another experiment has as its system TAB113. The experiment is described as above. As to conditions: P. falciparum in erythrocytes, SYBR Green DNA, 72 h; series mostly up to 28.7 µM. The gist of the method: as §1
The test system of a further experiment is W2. The description is as above. As to conditions: P. falciparum in erythrocytes, SYBR Green DNA, 72 h; series mostly up to 28.7 µM. The gist of the method: as §1

A number with no mark means an inactive call. Results filed as inconclusive are left out. The source made the active and inactive calls. Unless noted, calls follow the shape of the dose curve; as a rule, active = well fitted curve in the direction sought with a large enough effect; inconclusive = small, poorly fitted or top-dose-only effect, or another doubt; inactive = no such curve, though single readings can be large; an effect the other way counts as inactive or inconclusive.

Sequence of Cytochrome P450 2C19 (Homo sapiens) (P33261 whole entry, looked up): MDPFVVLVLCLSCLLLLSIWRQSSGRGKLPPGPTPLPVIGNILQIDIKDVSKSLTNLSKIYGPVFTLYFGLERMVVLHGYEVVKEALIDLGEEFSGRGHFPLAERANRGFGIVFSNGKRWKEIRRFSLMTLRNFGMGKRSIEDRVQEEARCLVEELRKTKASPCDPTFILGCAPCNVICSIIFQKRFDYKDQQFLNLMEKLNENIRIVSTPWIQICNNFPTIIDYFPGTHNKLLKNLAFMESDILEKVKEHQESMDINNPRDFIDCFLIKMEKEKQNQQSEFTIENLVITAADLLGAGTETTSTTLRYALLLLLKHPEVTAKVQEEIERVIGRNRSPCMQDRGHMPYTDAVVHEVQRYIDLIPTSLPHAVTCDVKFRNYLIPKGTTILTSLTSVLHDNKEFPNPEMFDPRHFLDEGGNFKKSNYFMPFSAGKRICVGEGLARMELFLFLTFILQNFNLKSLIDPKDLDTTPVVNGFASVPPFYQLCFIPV
Sequence of Rap guanine nucleotide exchange factor 3 (Homo sapiens) (O95398 whole entry, looked up): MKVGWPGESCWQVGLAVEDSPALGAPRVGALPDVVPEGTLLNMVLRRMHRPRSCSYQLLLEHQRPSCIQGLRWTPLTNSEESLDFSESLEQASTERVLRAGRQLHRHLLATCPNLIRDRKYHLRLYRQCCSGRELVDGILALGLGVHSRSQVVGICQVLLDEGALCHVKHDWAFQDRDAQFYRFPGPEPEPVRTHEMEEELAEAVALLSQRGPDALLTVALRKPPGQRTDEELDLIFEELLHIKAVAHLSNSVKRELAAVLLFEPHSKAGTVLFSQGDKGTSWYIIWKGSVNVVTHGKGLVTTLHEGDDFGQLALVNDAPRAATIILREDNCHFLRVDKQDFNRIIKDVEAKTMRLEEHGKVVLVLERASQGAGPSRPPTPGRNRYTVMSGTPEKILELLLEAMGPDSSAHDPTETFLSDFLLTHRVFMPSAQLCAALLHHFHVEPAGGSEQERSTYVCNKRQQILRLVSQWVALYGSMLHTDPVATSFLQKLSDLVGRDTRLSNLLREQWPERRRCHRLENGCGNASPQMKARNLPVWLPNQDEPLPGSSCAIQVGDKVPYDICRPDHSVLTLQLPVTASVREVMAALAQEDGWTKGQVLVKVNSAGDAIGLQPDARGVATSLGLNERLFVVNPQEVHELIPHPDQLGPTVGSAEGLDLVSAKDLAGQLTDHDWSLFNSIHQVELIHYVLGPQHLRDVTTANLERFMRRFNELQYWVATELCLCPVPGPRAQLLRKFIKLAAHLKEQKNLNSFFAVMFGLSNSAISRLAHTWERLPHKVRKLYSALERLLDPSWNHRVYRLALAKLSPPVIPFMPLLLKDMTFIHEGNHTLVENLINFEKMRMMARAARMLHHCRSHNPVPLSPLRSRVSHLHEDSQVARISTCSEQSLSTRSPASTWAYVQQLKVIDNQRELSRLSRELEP
Sequence of Cytochrome P450 2D6 (Homo sapiens) (P10635 whole entry, looked up): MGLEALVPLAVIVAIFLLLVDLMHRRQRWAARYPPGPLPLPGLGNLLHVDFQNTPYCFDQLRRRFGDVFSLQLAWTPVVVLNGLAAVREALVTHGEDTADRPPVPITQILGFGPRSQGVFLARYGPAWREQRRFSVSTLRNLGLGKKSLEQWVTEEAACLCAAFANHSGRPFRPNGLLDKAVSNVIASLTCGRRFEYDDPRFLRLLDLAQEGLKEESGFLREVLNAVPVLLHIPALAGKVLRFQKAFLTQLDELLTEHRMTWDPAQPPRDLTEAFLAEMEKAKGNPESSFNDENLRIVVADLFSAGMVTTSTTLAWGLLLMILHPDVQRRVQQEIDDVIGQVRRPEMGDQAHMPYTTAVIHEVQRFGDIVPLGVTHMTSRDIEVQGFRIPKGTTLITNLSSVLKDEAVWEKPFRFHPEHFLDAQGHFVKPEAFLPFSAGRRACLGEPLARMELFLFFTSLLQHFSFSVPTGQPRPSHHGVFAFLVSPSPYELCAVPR
Sequence of Cytochrome P450 2C9 (Homo sapiens) (P11712 whole entry, looked up): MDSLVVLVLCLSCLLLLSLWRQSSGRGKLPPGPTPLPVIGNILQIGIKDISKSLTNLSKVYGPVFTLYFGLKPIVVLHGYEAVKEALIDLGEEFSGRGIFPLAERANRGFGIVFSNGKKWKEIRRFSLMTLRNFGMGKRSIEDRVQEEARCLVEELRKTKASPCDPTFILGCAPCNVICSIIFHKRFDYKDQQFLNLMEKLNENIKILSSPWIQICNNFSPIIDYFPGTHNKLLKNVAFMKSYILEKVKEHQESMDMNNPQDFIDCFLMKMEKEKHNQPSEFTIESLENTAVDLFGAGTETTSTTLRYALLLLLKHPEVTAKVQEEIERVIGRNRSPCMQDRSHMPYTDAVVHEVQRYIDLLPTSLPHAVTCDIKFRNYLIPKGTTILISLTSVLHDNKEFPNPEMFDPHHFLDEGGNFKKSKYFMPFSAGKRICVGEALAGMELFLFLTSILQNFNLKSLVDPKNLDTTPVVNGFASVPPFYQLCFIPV
Sequence of ATP-dependent 6-phosphofructokinase (Trypanosoma brucei brucei) (O15648 whole entry, looked up): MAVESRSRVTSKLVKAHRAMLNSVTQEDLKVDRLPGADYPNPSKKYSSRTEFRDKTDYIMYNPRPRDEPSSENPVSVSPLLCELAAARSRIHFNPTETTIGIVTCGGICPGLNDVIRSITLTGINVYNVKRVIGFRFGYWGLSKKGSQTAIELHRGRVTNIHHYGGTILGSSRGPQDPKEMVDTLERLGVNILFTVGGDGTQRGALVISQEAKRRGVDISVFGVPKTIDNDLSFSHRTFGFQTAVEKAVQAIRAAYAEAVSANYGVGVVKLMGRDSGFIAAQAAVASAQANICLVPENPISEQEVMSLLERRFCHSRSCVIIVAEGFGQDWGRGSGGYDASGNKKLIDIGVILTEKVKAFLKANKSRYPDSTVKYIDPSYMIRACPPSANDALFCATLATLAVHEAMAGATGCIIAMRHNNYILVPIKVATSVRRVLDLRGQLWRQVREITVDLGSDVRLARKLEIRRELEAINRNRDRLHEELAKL

On to `COc1ccc(C(=O)N2CCC3(CC2)CN(c2ccncc2)C3)cc1`, for which, in experiment [1], the Potency result was “inactive”.
On the same count and under the same terms, as for `COc1ccc(-n2c(=O)c(-c3cc(F)cc(F)c3)nc3cnc(N(C)C)nc32)cc1`, the entry is “inactive”; as for `Cc1noc(C)c1C(=O)N1CCC2(CCN(Cc3ccc(C#N)cc3)CC2)CC1`, “inactive”; as for `COCCn1c(=O)c(CCc2ccccc2)nc2cnc(Nc3cccc(OC)c3)nc21`, “inactive”.
Regarding `COCC(=O)N1CCC2(CC1)CN(c1ccccn1)C2`, the Potency result in [1] was “inactive”.
Take `COc1cc(O)c2c(=O)cc(C)oc2c1CC=C(C)C`: the compound was called inactive in [2] and in experiment [3]. Moreover, the Potency entry in experiment [1] is “inactive”.
On to `O=C(c1cccc(F)c1)N1CCC2(CC1)CN(c1cccc(-c3ccccc3)c1)C2`, for which, in [1], the Potency entry was “inactive”.
Take `O=C(Oc1ccccc1)N1CCC2(CCCN(c3ccccc3)C2)CC1`: the Potency entry in experiment [1] is “inactive”.
In the case of `COCC(=O)N1CCC2(CC1)CCN(C(=O)Nc1cccc(C#N)c1)CC2`, the Potency entry in experiment [1] was “inactive”.
Same read-out and setting: as for `O=c1cnc2cnc(Oc3cccc(Cl)c3)nc2n1Cc1ccc(F)cc1`, the entry is “inactive”.
Turning to `O=c1c(-c2cc(F)cc(F)c2)nc2cnc(N3CCNCC3)nc2n1Cc1cccs1`, the Potency in experiment [4] is 3.98 µM (active).
Regarding `FC(F)(F)c1ccccc1-c1nc(N2CCOCC2)c2ccccc2n1`, the activation in experiment [5] was 9.18%. Also, the Potency entry in experiment [1] is “inactive”.
As to `COc1cccc(Cn2c(=O)c(-c3cn(C)c4ccccc34)nc3cnc(N4CCNCC4)nc32)c1`, the Potency result in [1] is “inactive”.
As to `CN(C)c1ncc2nc(-c3cccs3)c(=O)n(CCC#N)c2n1`, the Potency entry in experiment [1] is “inactive”.
Consider `COc1ccccc1CNc1ccnc(-c2ccc3c(c2)OCO3)n1`, for which the Potency was 0.794 µM (active) in experiment [6] and 3.16 µM (active) in [7]. Also, the compound was classed as inactive in experiment [2] and in [3].
Regarding `CN(C)c1ncc2nc(-c3cccs3)c(=O)n(C[C@H]3CCCO3)c2n1`, in [1], the Potency result is “inactive”.
In the case of `COc1ccccc1-c1cc(NCc2cccc(C)c2)ncn1`, in [7], the Potency was 3.98 µM (active). Besides, the Potency result in [1] is “inactive”.
In the case of `Oc1ccc(/C=C\c2cc(O)cc(O)c2)cc1`, the compound was classed as inactive in [2], in experiment [3] and in experiment [8]. Further, the activity, negative = inhibition in experiment [9] (parasite line A) was 3.83%; in experiment [9] (parasite line B), -0.952%. Besides, the Potency entry with AS120, in the experiment on ATS189, with CP191, in the experiment on CP192, in the experiment on CP203 and in the experiment on CP247 was “inactive” in each case. The Potency entry with CP291, in the experiment with DFO2036, in the experiment on PC49, with TAB113 and in the experiment with W2 was “inactive” each time.
Take `COCCn1c(=O)c(-c2cccs2)nc2cnc(N(C)C)nc21`: the Potency result in experiment [1] is “inactive”.
In the case of `O=C(c1cc(C(F)(F)F)cc(C(F)(F)F)c1)N1CCC2(CCCN(Cc3nccs3)C2)CC1`, in experiment [7], the Potency result was “inactive”.
Take `Cc1cccc(CNc2nc(-c3ccc4c(c3)OCO4)nc3ccccc23)c1`: in [7], the Potency is 3.16 µM (active). Besides, the Potency entry in [1] was “inactive”.
For the compound `O=C(c1cnccn1)N1CCC[C@@]2(CCN(C(c3ccccc3)c3ccccc3)C2)C1`, in [1], the Potency result was “inactive”.
For `CNc1ccnc(-c2ccccc2OC)n1`, the Potency in [6] is 5.01 µM (active). Besides, the activation in experiment [5] is 7.18%.
As to `CN1CCN(c2ncc3ncc(=O)n(CCC#N)c3n2)CC1`, the Potency result in [7] was “inactive”.
Same read-out and setting: as for `Cc1noc(C)c1-c1cncnc1N(C)Cc1ccco1`, the figure is 2.51 µM (active).
Turning to `CN(C)Cc1ccccc1-c1nc(N(C)C)c2ccccc2n1`, the Potency in experiment [6] is 2.51 µM (active).
For the compound `Cc1ccccc1-c1cncnc1NCc1cccs1`, in [7], the Potency was 0.794 µM (active).
On the same count and under the same terms, under `O=c1c(CCc2ccccc2)nc2cncnc2n1Cc1ccc(F)cc1` stands 6.31 µM (active).
As for `CNc1cc(-c2ccccc2CN(C)C)ncn1`, the Potency in [6] is 0.631 µM (active).
Regarding `CNc1cc(-c2ccccc2C(F)(F)F)ncn1`, the activation in [5] is 17.1%.
As to `COCCn1c(=O)c(C)nc2cnc(N3CCN(C)CC3)nc21`, the Potency result in experiment [4] was “inactive”.
Turning to `Cn1c(=O)c(-c2cc(F)cc(F)c2)nc2cnc(N3CCOCC3)nc21`, the activation in [5] was -3.42%.
Take `Cc1noc(C)c1-c1cc(NCc2cccs2)ncn1`: the Potency result in experiment [7] was “inactive”.
Same read-out and setting: under `Cc1noc(C)c1-c1cc(NC2CCNCC2)ncn1` stands “inactive”.
For `COc1cccc(-c2nc(NCc3ccccc3)c3ccccc3n2)c1`, the results for the Potency in [4] and in experiment [7] were 1.26 µM (active) and 3.98 µM (active), respectively.
Consider `Cc1nc2cncnc2n(Cc2ccccc2)c1=O`, for which the Potency in experiment [7] is 0.158 µM (active).
Consider `CN1CCN(c2ncnc3ccc(-c4ccc5c(c4)OCO5)cc23)CC1`, for which the Potency in experiment [6] was 0.251 µM (active).
As to `FC(F)(F)c1ccccc1-c1nccc(NCc2cccs2)n1`, the Potency in experiment [7] is 2 µM (active).
Consider `Cc1noc(C)c1-c1cncnc1NCc1ccccc1`, for which the activation in [5] is 4.46%.
Turning to `CN(C)c1ccc(-c2cc(Nc3ccc(F)cc3)ncn2)cc1`, the Potency in experiment [7] was 2 µM (active).
